Sampled rows, rich in hits. Any-hit rate of the full collection: about 3.6%.
HSF1 inhib – HSF1 inhibition. 300,000 compounds, 0.77% hits. activity change, negative = inhibition, % at 7.5 µM (by protocol). NIH3T3-HGL HSE-luciferase, MG132-induced, luminescence 8 h; active compounds read low;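 active means more than half of replicate wells show activity change below -50%, luminescence cut by over half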;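 further: luciferase reports HSF-1 transcriptional activity via heat shock element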
TWEAK-Fn14 inh – inhibitors of TWEAK-Fn14 interaction signaling; TWEAK-stimulated Fn14 reporter cells, luciferase luminescence, 8 h; inhibition, % at 10 µM; 360,000 compounds, 2% hits; in the data active means inhibition above about 50%
HSF1 activator – increases HSF-1 driven luciferase reporter signal; NIH3T3-HGL HSF-1 luciferase reporter, MG132, 8 h; 100% = twice DMSO control signal; 300,000 compounds, 1.7% hits; AID 504408; activation, % at 9 µM;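 active means mean replicate activation of at least 50% with a set share of replicates each reaching 50%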
TROY NFkB inh – inhibitors of TROY-dependent NF-kB signaling | Q293 LMP1-TROYcd NF-kB luciferase reporter, 4 h | inhibition, % at 10 µM | 360,000 compounds, 0.98% hits;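 active means compounds whose plate-normalised and pattern-corrected inhibition of the luciferase reporter signal at the single screening dose is 50% or more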
LGR2 inh – inhibitors of bursicon-induced Drosophila LGR2 receptor cAMP signaling | HEK293 LGR2, CRE-luciferase, bursicon-stimulated, 4 h | AID 720647 | 380,000 compounds, 0.35% hits | inhibition, % at 9.99 µM;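 active means drop in luminescence signal, shown as inhibition above about 50% in the replicate tests, limit read from the data, passing the limit was not always enough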;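 further: agonist challenge used bursicon conditioned medium at about half maximal strength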
LMP1 NFkB inh – reduces LMP1-driven NF-kappaB luciferase signal; LMP1-induced NF-kappaB luciferase reporter cells, luminescence; inhibition, % at 12.5 µM; 350,000 compounds, 0.69% hits; AID 504558; in the data active means inhibition above about 41%
Numbers stand for hits; . = inactive; ? = inconclusive; / = not tested or not shown.

SMILES	HSF1 inhib	TWEAK-Fn14 inh	HSF1 activator	TROY NFkB inh	LGR2 inh	LMP1 NFkB inh
COc1ccc2c3c([nH]c2c1)[C@@H](CO)N(C)CC31CCN(C(=O)c2cccnc2)CC1	/	/	/	/	.	/
NC(=O)C(C(=O)/C=C/c1ccc(Cl)cc1)=C1SCCS1	.	51.3	210.1	.	.	.
C[C@H]1CN([C@@H](C)CO)S(=O)(=O)c2ccc(C#CCN(C)C)cc2O[C@H]1CN(C)C(=O)CC1CC1	/	/	/	/	.	/
CC(C)CC#Cc1cnc2c(c1)C(=O)N([C@H](C)CO)C[C@@H](C)[C@@H](CN(C)C(=O)c1cccnc1)O2	/	/	/	/	.	/
CCOc1cc(/C=N/NC(=O)CN2CCCCC2)ccc1OCc1ccc(Cl)cc1	.	.	58.2	.	.	.
Cc1cccc(NC(=O)C2CCN(S(=O)(=O)c3ccc4c(c3)NC(=O)CO4)CC2)c1C	.	.	73	.	.	.
O=c1c2ccccc2nc(-c2ccco2)n1CCc1ccc(O)cc1	.	64	.	.	.	.
COCCNC(=O)C(OC(=O)c1cccs1)c1ccccc1 (stereo unspecified)	-55	.	.	.	/	.
O=C(C1CCCC1)N1CC2(C1)[C@@H](c1ccccc1)[C@H](CO)N2CCC(F)(F)F	/	/	/	/	.	/
Nc1ccc(Nc2nc(-c3cc4ccccc4oc3=O)cs2)cc1	.	.	.	.	.	.
COc1ccc(C(=O)N/N=C/c2sc3ccccc3c2O)cc1	.	.	.	.	/	.
CCC(CC)C(=O)NCCc1cc2cc(C)c(C)cc2[nH]c1=O	.	.	.	.	.	.
Cc1nnnn1/C(=C\c1ccccc1)C(=O)OCC(=O)Nc1ccc(Cl)cc1F	.	70	334	65	.	.
O=C(C[C@H]1C=C[C@@H](NC(=O)C2CCOCC2)[C@@H](CO)O1)Nc1nccs1	/	/	/	/	.	/
O=S(=O)(N[C@H]1CC[C@H](CCn2cc(-c3cccc(F)c3)nn2)O[C@@H]1CO)c1ccccc1	/	/	/	/	.	/
C[C@H]1CN([C@@H](C)CO)C(=O)Cc2cc(NC(=O)CCCN(C)C)ccc2O[C@H]1CN(C)S(=O)(=O)c1ccccc1	/	/	/	/	.	/
CC(NC(=O)c1sc2ccccc2c1Cl)C1CCCO1 (stereo unspecified)	.	.	69	.	.	.
COc1cc([C@H]2[C@@H]3CCCC[C@]3(O)CCN2CC(=O)Nc2ccc(C)cc2)ccc1O	.	66	.	.	/	.
O=C(CSC(=S)N1CCCCC1)c1ccccc1	.	72	.	50	67	.
Clc1ccc(-n2nnnc2SCc2cn3ccccc3n2)cc1	.	.	.	/	/	.
COc1ccccc1/C=C/C(=O)N1CCCC1	.	.	.	.	.	.
Cc1ccc(SC(C)c2nc(-c3ccccc3)no2)cc1 (stereo unspecified)	.	.	.	.	/	59
COc1ccc(C(=O)/C=C/Sc2nc3ccccc3o2)cc1	.	61.3	92.6	.	.	.
CCc1ccc(/C=C2\SC(N3CCCC3)=NC2=O)cc1	.	.	.	58	.	.
COc1cccc(NC(=O)N[C@@H]2CC[C@@H](CC(=O)Nc3ccccc3)O[C@@H]2CO)c1	/	/	/	/	.	/
SMILES	HSF1 inhib	TWEAK-Fn14 inh	HSF1 activator	TROY NFkB inh	LGR2 inh	LMP1 NFkB inh
Cc1ccc(/C=N/Nc2cccc(C(=O)O)c2)s1	.	.	.	.	58	.
Clc1ccc(COn2nnc3ccccc32)c(Cl)c1	.	.	86	.	/	.
COc1ccc(NC(=O)N(C)C[C@H]2OCCCC[C@H](C)Oc3ccc(NS(=O)(=O)c4ccccc4)cc3C(=O)N([C@H](C)CO)C[C@@H]2C)cc1	/	/	/	/	.	/
CCCc1ccc(OC(=O)c2ccc(O)cc2Cl)cc1	.	.	?	58	.	.
O=C(NCC[C@H]1CC[C@@H](NC(=O)C2CC2)[C@@H](CO)O1)c1cc(Cl)cc(Cl)c1	/	/	/	/	.	/
O=C(Nc1cc(-c2nc3ncccc3o2)ccc1Cl)c1cccs1	.	.	.	.	.	.
Cc1ccc(S(=O)(=O)N(C)C[C@@H]2OCCCC[C@@H](C)Oc3ccc(NC(=O)Nc4ccc(F)cc4)cc3C(=O)N([C@@H](C)CO)C[C@@H]2C)cc1	/	/	/	/	.	/
N#CCc1ccc(NC(=O)/C=C/c2ccc([N+](=O)[O-])o2)cc1	.	61	.	.	/	.
CC(C)Nc1ncnc2c1cnn2-c1ccc(Cl)cc1	.	74	.	64	?	.
C[N+](C)(C)CCC(=O)N1C/C(=C/c2ccccc2)C(=O)/C(=C\c2ccccc2)C1	.	.	.	.	.	.
